A selection: hits, their analogues and other compounds. The true share with any hit is near 5.7%.
NPSR antagonist – neuropeptide S receptor (human) antagonism, cAMP; Q6W5P4; Potency, µM (titrated, usually from 38.3 µM), for inactives: top-dose activity change, negative = inhibition, most hits filed as inhibitors; AID 1461; actives 1% (n = 220,000); CHO-NPSR cells, cAMP TR-FRET, antagonist mode; note: nearly all actives have a fitted effect of over 50% in size
B2AR arrestin – beta2AR (human) beta-arrestin recruitment activity; actives 0.02% (n = 330,000); beta-arrestin recruitment to beta2AR, cell-based reporter; Potency, µM (series often up to 46.1 µM), without a hit: at the highest dose activation, actives largely listed as activators;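 note: 0% = DMSO controls and full agonism = EC100 isoproterenol or metaproterenol; nearly all actives have a fitted effect of over 65% in size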
Target sequence (P07550 whole entry, looked up): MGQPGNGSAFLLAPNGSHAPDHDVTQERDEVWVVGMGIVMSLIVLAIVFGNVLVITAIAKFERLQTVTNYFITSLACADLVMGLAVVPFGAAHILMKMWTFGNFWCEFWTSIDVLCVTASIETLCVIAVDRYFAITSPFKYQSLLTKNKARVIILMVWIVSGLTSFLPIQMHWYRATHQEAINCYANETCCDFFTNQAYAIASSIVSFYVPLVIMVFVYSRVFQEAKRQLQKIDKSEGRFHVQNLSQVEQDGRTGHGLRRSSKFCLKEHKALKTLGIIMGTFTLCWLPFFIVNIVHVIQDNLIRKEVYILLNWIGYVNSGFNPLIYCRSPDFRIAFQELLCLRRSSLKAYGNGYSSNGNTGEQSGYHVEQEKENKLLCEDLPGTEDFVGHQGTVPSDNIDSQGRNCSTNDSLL
RORg inh – ROR gamma (mouse) transcription inhibition. P51450. Drosophila S2 Gal4-RORgamma UAS-luciferase reporter, 20 h. Potency, µM (series often up to 53.6 µM), for the others: at the top dose activity change, negative = inhibition, actives largely listed as inhibitors. actives 5.4% (n = 310,000); note: nearly all actives have a fitted effect of over 60% in size
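Drosophila Schneider cells stably carrying a metallothionein-driven Gal4 DBD–ROR gamma fusion and a UAS-Photinus luciferase reporter were exposed to compound for 1 hr, then induced with copper sulfate (700 uM final) for 20 hr at ambient temperature before luminescence reading.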
Gal4-VP16 FLuc – Gal4-VP16 reporter inhibition counter-screen; Drosophila S2 Gal4-VP16 UAS-luciferase, luminescence, 20 h; Potency, µM (series often up to 53.6 µM), inactives show at the highest dose activity, negative = inhibition, actives largely listed as inhibitors; actives 3.5% (n = 310,000); AID 2546;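 note: Gal4-VP16 expression switched on by copper sulfate through the metallothionein promoter; nearly all actives have a fitted effect of over 50% in size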
The depositor's hits bear a star; ? = inconclusive; . = not tested or not shown; [ ] = remark or other dose. Calls come from the whole dose curve; as a rule, active = well fitted curve in the direction sought with a large enough effect; inconclusive = small, poorly fitted or top-dose-only effect, or another doubt; inactive = no such curve, though single readings can be large; an effect the other way counts as inactive or inconclusive. Unless noted, % is set by controls: 0 for no effect and ±100 for the full control effect; potency is the fitted concentration of half-maximal effect.

SMILES | NPSR antagonist | B2AR arrestin | RORg inh | Gal4-VP16 FLuc
Cc1oc(-c2cccc(Cl)c2)nc1CSCC(=O)O | -8%[46.1 µM] | 0% | 10µM* | 5µM*
CC(=O)c1c(C)[nH]c(C(=O)Nc2ccc(S(=O)(=O)N(C)C)cc2)c1C | -14% | 0% | 0.22µM* | 1%
CC(C)C(C)(C#N)NC(=O)CSc1nc2scc(-c3ccc(F)cc3)c2c(=O)n1Cc1ccccc1 (stereo not given) | -16%[46.1 µM] | 0% | 18µM* | ?
COc1cc(/C=N/NC(N)=O)ccc1OCC(=O)Nc1cc(C)c(C)cc1Br | 5% | 0% | 1% | 0%
O=c1c2sccc2[nH]c(=S)n1Cc1ccccc1 | -1% | 0% | 1.8µM* | 2.8µM*
Cc1scc(-c2n[nH]c(=S)n2Cc2ccccc2)c1C | -10% | 0% | 2.2µM* | 11µM*
CN(C)/C=C/c1onc(-c2ccccc2Cl)c1C#N | -19% | 0% | ? | -1%
Cc1csc(NC(=O)c2cc(-c3ccco3)nc3ccccc23)n1 | 8% | -1% | ? | ?
CCOC(=O)c1sc2nc3c(SCCC(=O)O)cc(C(=O)c4cc(OC)ccc4O)cn3c(=O)c2c1C | 10µM* | 0% | ? | -7%
COc1ccc(C(=O)OCC(=O)c2ccc(C3CCCCC3)cc2)cc1 | 11%[46.1 µM] | 0% | 17% | -8%[0.365 µM]
CCOc1ccccc1NC(=O)C(=O)CC(=O)c1ccc(OC)cc1 | . | -1% | 6.3µM* | 4µM*
CCOc1ccc(C(=O)CC(NCc2cccs2)C(=O)O)cc1 (stereo not given) | -39% | 0% | 4.5µM* | 13µM*
CCCCN(CCCC)S(=O)(=O)c1ccc(C(=O)Nc2nnc(COC)o2)cc1 | -2%[46.1 µM] | 0% | 0.45µM* | 1µM*
Nc1ncnc2c1nc(Br)n2[C@@H]1O[C@H]2COP(=O)(O)O[C@@H]2[C@@H]1O | . | . | 5% | 3%
O=C(O)CNC(=O)c1ccc(CO)o1 | . | . | 7% | 6%
O=C1NC(=S)S/C1=C/c1ccc(N2CCOCC2)o1 | 13µM* | 0% | 1% | ?
CCOC(=O)N1CCN(S(=O)(=O)c2ccc(C(=O)N(CCN(C)C)c3nc4c(C)cccc4s3)cc2)CC1 | . | -1% | -24% | -1%
CCOC(=O)NC(N(O)c1cccc(Cl)c1)C(Cl)(Cl)Cl (stereo not given) | ? | 0% | 5µM* | 8%
Cc1n[nH]c(=S)n1/N=C/c1cccc(OCc2ccccc2)c1 | -40% | 0% | 36% | -7%
CC(=O)Nc1cccc(/C(C)=N/NC(=O)c2ccc(O)cc2)c1 | 1% | 0% | 11µM* | ?
CCNC(=S)NS(=O)(=O)c1ccc(Cl)cc1 | -3%[46.1 µM] | 0% | 22µM* | 3%[0.365 µM]
Cc1cccc(NC(=S)NC(=O)CCc2ccccc2)c1 | -11%[46.1 µM] | 5% | 10µM* | ?
CCOc1ccccc1NC(=S)NC(=O)C1CC1 | . | -1% | ? | 0.71µM*
CCOC(=O)c1c(C)oc2c(CN3CCN(C)CC3)c(Br)c(OC)c(O)c12 | -6%[46.1 µM] | -2% | ? | 18µM*
COc1cc(Br)cc(/C=C/c2ccc3cccc(O)c3n2)c1O | . | 0% | 2.5µM* | 3.2µM*
SMILES | NPSR antagonist | B2AR arrestin | RORg inh | Gal4-VP16 FLuc
CCOC1(C)OCC(=O)[C@]2(CCC3C4CCC5=CC(=O)C=CC5(C)C4C(=O)CC32C)O1 (stereo not given in full) | -12% | 0% | 12% | -10%
C=CCOc1ccc(/C=N/NC(=O)CC(=O)NC2CCCCC2)cc1 | . | 0% | 7% | 6%
Cc1csc(NC(=O)c2cc(C)nc3ccccc23)n1 | 0% | 0% | 11µM* | -13%
COc1cc(C(CCN2CCCC2)c2c(OC)cc(OC)c3c2OC(=O)CC3c2ccc(N(C)C)cc2)cc(OC)c1OC (stereo not given) | . | . | 12% | 0%
Cc1cccnc1N(C(=O)Nc1ccccc1)C1=NCC(C)(C)S1 | -2%[46.1 µM] | 0% | 10µM* | ?
CCN(CC)c1ccc(CNc2nc3ccccc3n2CCN2CCOCC2)cc1 | -21% | 0% | 11µM* | -14%
O=C(O)c1ccc(/C=N/n2cc(-c3ccccc3)[nH]c2=S)cc1 | -5% | 0% | -41% | -9%
CC(=O)N1CCc2cc(S(=O)(=O)NC3CCCc4ccccc43)ccc21 (stereo not given) | -9%[46.1 µM] | 0% | ? | 20µM*
O=C(Nc1nccs1)c1cccc(N2C(=O)c3cccc4c([N+](=O)[O-])ccc(c34)C2=O)c1 | ? | 0% | 7.1µM* | 7.1µM*
Brc1ccc(OCCCOc2cccc3cccnc23)cc1 | . | -3% | ? | ?
CN1CCN(C(=O)/C=C/c2ccccc2)CC1 | . | 0% | 6% | 2%
CC(=O)Cn1nnc2sc3c(c2c1=O)CCC(C(C)(C)C)C3 (stereo not given) | -39% | 0% | 19% | ?
CCCCCCc1cc2cc(C(=O)Nc3ccccc3)c(=O)oc2cc1O | -23% | -1% | ? | 4.5µM*
COc1ccc(C(=O)NC(=S)Nc2ccc(CN3CCOCC3)cc2)cc1Cl | . | 1% | 13µM* | ?
O=C(NCCc1ccccc1)c1c(O)c2cccc3c2n(c1=O)CC3 | -6%[46.1 µM] | 0% | 14% | 12%
CC(=O)/C(N=Nc1cc(C)ccc1O)=C(\C)O | 16% | 0% | 3.2µM* | -3%
S=C(Nc1ccccc1)Nc1nc2ccccc2n1CCOc1ccc(Br)cc1 | -5%[46.1 µM] | ? | 1.8µM* | 2.2µM*
O=C1ON=C(c2ccc(Cl)cc2)/C1=C/c1ccc(O)cc1 | 6.3µM* | 0% | -103% | ?
O=[N+]([O-])c1ccccc1/C=N/n1c(C2CCCCC2)n[nH]c1=S | -36% | 0% | ? | 35µM*
CCCCOc1ccc(C(=O)Nc2ccncc2)cc1 | 4%[46.1 µM] | 0% | ? | 7.9µM*
CCN(CC)NC(=S)Nc1ccccc1 | 0%[46.1 µM] | 0% | 3.2µM* | ?
C/C(=N\NC(=O)c1ccc(O)cc1O)c1cccnc1 | . | 0% | 5.6µM* | ?
Cc1ccccc1-n1cnc2c(sc3nc(N4CCOCC4)c4c(c32)CCCC4)c1=O | ? | -1% | -4% | 0%
CC(C)NC1=C(Cl)C(=O)c2ccccc2C1=O | 7%[46.1 µM] | 0% | ? | ?
Cc1ccc(O)c(NC(=O)c2cc(-c3ccccc3Cl)on2)c1 | . | 0% | 34% | 5%
OC[C@H](S)CS | . | . | 0%[10 µM] | ?
NS(=O)(=O)c1ccc(CCNS(=O)(=O)c2ccc(Cl)nc2)cc1 | -17% | 0% | 33% | -16%
C#CC(=O)N(c1cc(OC)ccc1OC)C(C(=O)NC1CCCC1)c1cccs1 (stereo not given) | 10µM* | 3% | 4.5µM* | 7.1µM*
